Measurements published in PubChem BioAssay (NCI).
This is part of a sample that, as a whole, favours compounds with a hit. Of some 79,000 tested, about 15% had one in any assay. Activity calls are given as the source filed them. Rule as the data show it: active = growth inhibition above about 70%; inactive = the rest.

Assay: NCI Yeast Anticancer Drug Screen. Data for the mec2-1 strain (AID 157)
Details: S. cerevisiae mec2-1 strain, at 50.0 µM, hits give high values
Summary of the method: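 Vehicle-treated cultures served as reference for growth inhibition of compound-exposed mec2-1 yeast.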

Row | SMILES | growth inhibition
1 | Cc1cc(NCCCCCCCNc2cc(C)nc3cc(N)ccc23)c2ccc(N)cc2n1 | 85.5% (active)
2 | C[C@]12CC[C@H]3[C@@H](CCC4=CC(=O)CC[C@@]43C)[C@@H]1CC[C@@H]2C(=O)C=O | 52.6% (inactive)
3 | COc1cc2c[n+](C)c3c4cc(OC)c(OCc5ccccc5)cc4c(OCc4ccccc4)cc3c2cc1OC | 53.7% (inactive)
4 | Nc1ncnc2c1c(-c1ccc(Cl)cc1)cn2-c1ccccc1 | 30.1% (inactive)
5 | Cc1c[nH]c2nc(C)n(-c3ccccc3)c(=N)c12 | 16.5% (inactive)
6 | COc1ccc(Cc2ccc3c(C)cc(Cl)nc3c2)cc1 | 67.8% (inactive)
7 | COC(=O)c1ccc(NCc2c(O)ccc(O)c2Br)cc1Cl | 92.2% (active)
8 | CC1=CC(=O)c2c(O)c3c(c(O)c2C1=O)C1C(O)C(C3=O)C23C(=O)c4c(O)c(C)cc(O)c4C(O)=C2C(=O)CC(O)C13 (centres undefined) | 93.3% (active)
9 | CC(C)(O)[C@H](CCO)O[Si](c1ccccc1)(c1ccccc1)C(C)(C)C | 92% (active)
10 | COC(=O)/C(C#N)=C(/SC)N(C)C | 4.1% (inactive)
11 | N#CC(C(=O)CCCC(=O)Nc1ccc(Cl)cc1)c1ccccc1Cl (centres undefined) | 98% (active)
12 | FC(F)(F)c1cccc(Nc2ccc3cnc4ccccc4c3c2)c1 | 95.2% (active)
13 | CN1C(/C=C/c2ccc(O)c3ncccc23)CCC2CCCC(O)C21 (centres undefined) | 89.6% (active)
14 | N#CC1(C#N)C(C#N)(C#N)C12CCCC2 | 21.4% (inactive)
15 | O=C1C(Cl)=C(Cl)C(=O)C2=C1CC(Cl)C(Cl)C2 (centres undefined) | 99.3% (active)
16 | N#CC(/C=C/c1ccccc1)(NO)Nc1cccc(Cl)c1 (centres undefined) | 99.6% (active)
17 | O=C(O)c1ccccc1C(c1ccccc1)c1ccccc1 | 65.2% (inactive)
18 | OCC1(c2ccccc2)OC1c1ccccc1 (centres undefined) | 62.6% (inactive)
19 | COc1ccc(NS(=O)(=O)c2ccc(F)cc2)cc1 | 99.3% (active)
20 | CCn1c2nc(=O)n(C)c(=O)c-2[n+]([O-])c2cc(C)ccc21 | 26.4% (inactive)

Row | SMILES | growth inhibition
21 | O=[N+]([O-])C(=C(Nc1ccccc1)Nc1ccccc1)C(Cl)=C(Cl)Cl | 93% (active)
22 | CCC/C(=N\NC(=S)N(C)C)c1ccccn1 | 99.6% (active)
23 | O=C(CSc1cc[o+]cc1)c1cccc([N+](=O)[O-])c1 | 81.8% (active)
24 | CC12CCC(c3sc(N)c(C#N)c31)C2(C)C (centres undefined) | 60.2% (inactive)
25 | N#CC(C#N)=C(C1CC1)C1CC1 | -2.5% (inactive)
26 | Cc1c(N=Nc2cccc(F)c2)c(-c2ccccc2)nn1C(N)=S | 99.4% (active)
27 | CN1COc2c(Cl)cc(Cl)cc2C1 | 57.2% (inactive)
28 | O=C1CCCCO1 | -19.4% (inactive)
29 | Nc1cc2c(cc1/C=C(\C(=O)O)c1ccccc1)OCO2 | -8.75% (inactive)
30 | Cc1cc2c(cc1C)C(=O)OC2=O | 45.5% (inactive)
31 | C(/Cc1ccc2c(c1)OCO2)=N\NC1=NCCCCN1 | -7.25% (inactive)
32 | CCCCCCCCN(CCCCCCCC)CC(O)c1cc(-c2ccc(OC)cc2)nc2cc(Cl)ccc12 (centres undefined) | 92.5% (active)
33 | Cc1cc(C(=O)CBr)c(CN2C(=O)c3ccccc3C2=O)c(=O)n1C | 12.3% (inactive)
34 | O=C(O)c1ccccc1-c1c2ccc(=O)c(Br)c-2oc2c(Br)c(O)ccc12 | 98% (active)
35 | O=C(Nc1cccc(NC(=O)c2cc(=O)c3ccccc3o2)n1)c1cc(=O)c2ccccc2o1 | 14.9% (inactive)
36 | COC(=O)c1nc(=S)[nH]c(C(=O)OC)c1C(=O)c1ccc([N+](=O)[O-])cc1 | 49.4% (inactive)
37 | COC1/C=C\C=C(/C)C(=O)Nc2cc3nc4cc(Br)ccc4oc-3c(c2=O)CC(C)CC(OC)C(O)C(C)/C=C(\C)C1OC(N)=O (centres undefined) | 92% (active)
38 | NC(=S)C(=S)N/C=C(/c1ccc(Cl)cc1)S(=O)(=O)Cc1ccc(Cl)cc1 | 96.2% (active)
39 | O=C(Cc1ccccc1)c1ccccc1C(=O)NNc1ccccc1 | -6.4% (inactive)
